Experimental data reported in the supplement of paper PMC8253809.
“And” between values parts separate entries of the source, which are not always exact repeats. Equal values may be shown once.

Assays:
Experiment in all cases: growth inhibition (% activity, log2 RLU normalised to DMSO / staurosporine); higher = more growth inhibition
Settings in all cases: 33 µM
DIPGX29 = test system: DIPGX29 (H3.3 K27M diffuse intrinsic pontine glioma line)
In short: (§1)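 For each approved drug, the growth-inhibition value is the replicate median of per-plate normalised CellTiter-Glo data. Luminescence was log2-transformed and expressed as % activity between solvent and positive control wells. Drugs were applied in triplicate at a single final concentration of about 33 μM for 7 days at 37 °C, 5% CO2 to pHGG cell lines and H9-derived neural stem cells.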

DIPGX37 = test system: DIPGX37 (H3.3 K27M diffuse intrinsic pontine glioma line)
In short: as §1

DIPGX7 = test system: DIPGX7 (H3.3 K27M diffuse intrinsic pontine glioma line)
In short: as §1

DIPGX9 = test system: DIPGX9 (diffuse intrinsic pontine glioma line)
In short: as §1

HGGX39 = test system: HGGX39 (paediatric high-grade glioma line)
In short: as §1

HGGX6 = test system: HGGX6 (H3.3 G34R paediatric high-grade glioma line)
In short: as §1

HNSC = test system: HNSC
In short: as §1

SUDIPGIV = test system: SUDIPGIV (diffuse intrinsic pontine glioma line)
In short: as §1

SUDIPGVI = test system: SUDIPGVI (diffuse intrinsic pontine glioma line)
In short: as §1

SUDIPGXIII = test system: SUDIPGXIII (diffuse intrinsic pontine glioma line)
In short: as §1

| Compound | growth inhibition (DIPGX29) | growth inhibition (DIPGX37) | growth inhibition (DIPGX7) | growth inhibition (DIPGX9) | growth inhibition (HGGX39) | growth inhibition (HGGX6) | growth inhibition (HNSC) | growth inhibition (SUDIPGIV) | growth inhibition (SUDIPGVI) | growth inhibition (SUDIPGXIII) |
| --- | --- | --- | --- | --- | --- | --- | --- | --- | --- | --- |
| CCCc1nc2c(C)cc(-c3nc4ccccc4n3C)cc2n1Cc1ccc(-c2ccccc2C(=O)O)cc1 | -1.54% | -0.467% | -0.895% | -0.132% | -1.04% | -1.06% | -0.614% | -2.37% | 0.572% | -1.14% |
| O.O.O.O.O=C([O-])CC(O)(CC(=O)[O-])C(=O)[O-].[Li+].[Li+].[Li+] | 1.75% | 1.97% | 1.43% | 0.467% | -0.0466% | -1.34% | 26.2% | 0.611% | 1.36% | -0.99% |
| CN(C)/N=N/c1[nH]cnc1C(N)=O | 5.71% | 3.55% | 2.2% | 3.08% | 9.03% | 7.4% | 4.41% | 12.8% | 2.55% | 0.947% |
| O=P(O)(O)C(O)(Cc1cccnc1)P(=O)(O)O | 0.184% and -0.127% | -0.218% and -0.408% | 2.03% and 0.167% | 0.335% and 1.09% | 3.43% and 1.8% | 2.06% and -1.19% | 2.32% and -0.808% | -0.292% and 0.354% | -0.685% and 2.28% | -0.822% and -0.975% |
| CN1CCN(c2c(F)cc3c(=O)c(C(=O)O)cn(CCF)c3c2F)CC1 | 1.06% | 4.17% | 2.04% | 2.14% | 2.42% | -0.149% | 5.69% | 2.18% | 2.45% | -2.39% |
| CCCC(=O)Nc1ccc(OCC(O)CNC(C)C)c(C(C)=O)c1 (stereo not given) | -1.23% | -0.501% | -1.01% | -0.6% | -0.175% | 0.315% | -4.5% | -0.848% | -2.3% | -1.79% |
| COc1cc(C(=O)NC2CCCNC2)cc(OC)c1OC (stereo not given) | 0.123% | 2% | 0.49% | 0.203% | 2.37% | -3.35% | 6.28% | 1.23% | 0.918% | -1.95% |
| Clc1ccc2c(c1)C(N1CCNCC1)=Nc1ccccc1O2 | 0.461% | 1.52% | 1.07% | 1.29% | 4.43% | -0.239% | 0.635% | 0.284% | 2.1% | 0.741% |
| Clc1ccc(CCC(Cn2ccnc2)Sc2c(Cl)cccc2Cl)cc1 (stereo not given) | 5.06% | 1.97% | 3.57% | 4.57% | 13.2% | 10.2% | 10.2% | 13.5% | 4.83% | 11.4% |
| C=C[C@]1(C)C[C@@H](OC(=O)CS[C@@H]2C[C@H]3CC[C@@H](C2)N3C)[C@]2(C)[C@H](C)CC[C@]3(CCC(=O)[C@H]32)[C@@H](C)[C@@H]1O | 4.15% | 2.94% | 3.25% | 4.84% | 11.9% | 5.9% | 7.78% | 12% | 5.01% | 5.37% |
| CCC(=O)O[C@]1(C(=O)CCl)[C@@H](C)C[C@H]2[C@@H]3CCC4=CC(=O)C=C[C@]4(C)[C@@]3(F)[C@@H](O)C[C@@]21C | 2.76% | 3.09% | 1.96% | 5.92% | 8.62% | 1.59% | 10.2% | 6.72% | 2.14% | 2.24% |
| CCCCNc1cc(C(=O)O)cc(S(N)(=O)=O)c1Oc1ccccc1 | -3.49% | -2.83% | -0.851% | -2.74% | -2.98% | -3.62% | -3.52% | -5.34% | -8.55% | -2.43% |
| O=C(O)Cc1ccccc1Nc1c(Cl)cccc1Cl | -1.37% and -2.99% and -0.71% | -1.99% and -1.73% and 0.418% | -1.57% and -1.88% and -1.25% | -1.08% and -0.109% and -0.719% | -2.62% and -2.86% and 0.69% | 0.514% and 2.52% and -0.0763% | -3.6% and -4.25% and -2.46% | -6.51% and -6.18% and -5.78% | -1.69% and -1.9% and -1.43% | -0.705% and -7.4% and 0.367% |
| C#CCN[C@@H]1CCc2ccccc21 | 1.3% | 4.12% | 1.95% | 1.74% | 3.31% | -0.441% | 12.3% | 2.79% | 1.93% | 0.598% |
| CCCCCCOC(=O)NC(=N)c1ccc(NCc2nc3cc(C(=O)N(CCC(=O)OCC)c4ccccn4)ccc3n2C)cc1 | 0.869% | 2.08% | 1.77% | 1.32% | 1.62% | 2.11% | 1.37% | 0.438% | 2.67% | -16.9% |
| NC(=O)N1c2ccccc2CC(=O)c2ccccc21 | -3.02% | -1.81% | -2.16% | -3.17% | -2.13% | -4.21% | -3.92% | -3.93% | -1.28% | -0.579% |
| COC(=O)N[C@H](C(=O)N[C@@H](Cc1ccccc1)[C@@H](O)CN(Cc1ccc(-c2ccccn2)cc1)NC(=O)[C@@H](NC(=O)OC)C(C)(C)C)C(C)(C)C | -2.79% | -2.21% | 1.19% | -1.97% | -2.26% | -3.15% | -5.7% | -0.315% | -14.4% | 0.413% |
| CCNC(=O)CCC/C=C\C[C@@H]1[C@@H](/C=C/[C@@H](O)CCc2ccccc2)[C@H](O)C[C@@H]1O | 0.795% | 0.309% | 1.77% | 0.624% | 3.66% | 1.1% | 1.72% | 0.456% | 0.646% | -0.283% |
| Cc1ccccc1C(=O)Nc1ccc(C(=O)N2CCCC(O)c3cc(Cl)ccc32)c(C)c1 (stereo not given) | 1.7% | 2.36% | 1.66% | 1.96% | 5.63% | 2.91% | 3.21% | 2.35% | 3.58% | 0.514% |
| OCCN1C[C@H](O)[C@@H](O)[C@H](O)[C@H]1CO | 2.17% | 1.74% | 3.33% | 2.76% | 4.58% | 1.44% | 6.31% | 2.25% | 4.59% | 1.39% |
| Cc1cccc(CN2CCN(C(c3ccccc3)c3ccc(Cl)cc3)CC2)c1 (stereo not given) | 6.1% | 6.46% | 7.93% | 8.12% | 6.5% | 7.41% | 3.84% | 25.4% | 4.9% | 4.67% |
